Data on 20 molecules can be found in PubChem BioAssay (NCI).

Experiment [1] in a line: NCI Yeast Anticancer Drug Screen. Data for the rad50 strain (AID 155).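 Note: 0% = growth of vehicle-only cultures of the same strain.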 As to conditions: S. cerevisiae rad50 strain growth inhibition; at 50.0 µM; active compounds read high. In outline:
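Growth of the mutant yeast was measured after compound exposure and referenced to vehicle-treated cultures.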

Experiment [2] is described as follows: NCI Yeast Anticancer Drug Screen. Data for the mec2-1 strain (AID 157). Conditions: S. cerevisiae mec2-1 strain, at 50.0 µM, active compounds read high. A digest of the protocol: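 Readout is yeast growth inhibition, normalised to vehicle-treated controls, in the mec2-1 strain exposed to compound.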
Experiment [3] can be described thus: NCI Yeast Anticancer Drug Screen. Data for the sgs1 mgt1 strain (AID 161).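 Note: 0% = growth of cultures given vehicle only.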 As to conditions: S. cerevisiae sgs1 mgt1 strain, at 50.0 µM, active compounds read high. In outline: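 Growth of a repair-deficient yeast mutant was monitored after compound treatment and expressed as inhibition relative to vehicle-treated cultures.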
The nature of experiment [4]: NCI Yeast Anticancer Drug Screen. Data for the cln2 rad14 strain (AID 165).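 Note: 0% = growth equal to vehicle treated cultures.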 As to conditions: S. cerevisiae cln2 rad14 strain, at 50.0 µM, active compounds read high. In outline:
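Relative to vehicle controls, growth inhibition of compound-treated cln2 rad14 yeast was recorded.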

A short description of experiment [5]: NCI Yeast Anticancer Drug Screen. Data for the bub3 strain (AID 167). As to conditions: S. cerevisiae bub3 mutant strain, at 50.0 µM, active compounds read high. A digest of the protocol:
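Whole-cell yeast assay. The mutant strain was incubated with compounds, and growth inhibition was determined by comparison with vehicle-treated cells.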

Experiment [6] can be described thus: NCI Yeast Anticancer Drug Screen. Data for the mlh1 rad18 strain (AID 175). As to conditions: S. cerevisiae mlh1 rad18 strain growth inhibition; at 50.0 µM; active compounds read high. In outline: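 Test agents were incubated with a yeast strain of defined genotype (DNA damage repair defect). Inhibition of growth was derived by comparison with vehicle-exposed cultures.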

This is part of a sample that, as a whole, favours compounds with a hit. Of some 79,000 tested, about 15% had one in any assay. Values without a mark were called inactive. Activity calls are given as the source filed them. Cut-off read from the data, not from the text of the source: active = growth inhibition above about 70%; inactive = the rest. Where a SMILES comes first, the peptide text is derived from it. [ ]: non-standard residue; d: D form. The star is where a group is joined. Myristoyl = CCCCCCCCCCCCCC(=O)*; Nle = CCCC[CH](N)C(=O)O; Cbz = O=C(OCc1ccccc1)*

On to `O=C1ON=C(c2ccccc2)/C1=C\C=C\c1ccccc1`, for which the growth inhibition in experiment [1] was 18.2%; in experiment [2] it was 9.9%; in experiment [3], 1.45%; in experiment [4], 23.1%; in experiment [5], 35.6%; in experiment [6], 14.5%.
For the molecule `NC(=O)C(CO)NC(=O)c1ccc[n+](Cc2ccccc2)c1` (stereo not given), the growth inhibition in experiment [1] is 5.3%; in experiment [2], -1.6%; in experiment [3], -1.2%; in experiment [4], -4.5%; in experiment [5] it was 0.15%; in experiment [6], 27.9%.
For `CCCCCCCCCCCCCC(=O)NCC(=O)NC(C)C(=O)NC(CCCNC(=N)N)C(=O)NC(C)C(=O)NC(CO)C(=O)NC(C(=O)NC(CC(C)C)C(=O)NC(CO)C(=O)NCC(=O)NCC(=O)NC(CCC(=O)O)C(=O)NC(CC(C)C)C(=O)NC(CC(=O)O)C(=O)NC(CCCNC(=N)N)C(=O)NC(Cc1c[nH]c2ccccc12)C(=O)NC(Cc1ccc(O)cc1)C(N)=O)C(C)C` (stereo not given) (Myristoyl-GARASVLSGGELDRWY-NH2; configuration not given here), the growth inhibition in experiment [1] was -4%; in experiment [2], -6.9%; in experiment [3], -12.7%; in experiment [4], 8.8%; in experiment [5] it was -40.4%; in experiment [6], -6.5%.
Regarding `O=C1C2CCCC2C1(c1ccccc1)c1ccccc1` (stereo not given), the growth inhibition in experiment [1] was -7.25%; in experiment [2], 38.6%; in experiment [3] it was 64.2%; in experiment [4], -36.4%; in experiment [5], 49.9%; in experiment [6] it was 10.8%.
Take `CSc1ccc(NC(=O)Oc2cc(C)c(Cl)cc2C(C)C)cc1`: the growth inhibition in experiment [1] is 39.6%; in experiment [2], 94.8% (active); in experiment [3] it was 91.8% (active); in experiment [4], 15.8%; in experiment [5], 97.8% (active); in experiment [6] it was 93.5% (active).
For `O/N=C(/c1ccccc1)C1CCCCC1`, the growth inhibition was 20.7% in experiment [1]; -1.05% in experiment [2]; 13% in experiment [3]; -0.15% in experiment [4]; -8.5% in experiment [5]; 10.3% in experiment [6].
Consider `O=C1Cn2c(cc(=O)c3ccccc32)O1`, for which the growth inhibition in experiment [1] is 37.5%; in experiment [2] it was 13.6%; in experiment [3], 5.9%; in experiment [4] it was -9.35%; in experiment [5] it was 9.8%; in experiment [6], 14.8%.
Turning to `O=C(N=C1SCCN1C(=O)C(C(F)(F)F)C(F)(F)F)C(C(F)(F)F)C(F)(F)F`, the growth inhibition in experiment [1] was -20.6%; in experiment [2] it was -3.5%; in experiment [3], 4.95%; in experiment [4], 28.4%; in experiment [5], 2.3%; in experiment [6], -36.9%.
Regarding `Nc1c(-c2ncc[nH]2)ncn1CC(O)C(O)C(O)CO` (stereo not given), the growth inhibition was 7.5% in experiment [1]; 19.6% in experiment [2]; 12.3% in experiment [3]; 22.9% in experiment [4]; 3.2% in experiment [5]; 17.9% in experiment [6].
Turning to `CCCC[P+](CCCC)(CCCC)c1ccccc1`, the growth inhibition in experiment [1] is -12.7%; in experiment [2] it was 12.3%; in experiment [3], -0.05%; in experiment [4], -32.1%; in experiment [5] it was -8.95%; in experiment [6] it was -1.4%.
In the case of `Cc1n[nH]c(=S)n1NC=O`, the growth inhibition in experiment [1] is -12.3%; in experiment [2], -6.3%; in experiment [3], -4.7%; in experiment [4] it was -20.2%; in experiment [5], -4.95%; in experiment [6], -15.8%.
Consider `CCOC(=O)NC(Nc1ccc(OC(F)(F)F)cc1)(C(F)(F)F)C(F)(F)F`, for which the growth inhibition in experiment [1] is -8.7%; in experiment [2], -8.2%; in experiment [3], -39.1%; in experiment [4], -1.25%; in experiment [5] it was -19.9%; in experiment [6], -0.3%.
Turning to `CS(=O)(=O)OC1COCOC1C1OCOCC1OS(C)(=O)=O` (stereo not given), the growth inhibition in experiment [1] was 7.8%; in experiment [2], 1.35%; in experiment [3], 10.5%; in experiment [4], -10.4%; in experiment [5], -6%; in experiment [6], -0.55%.
As to `CC(C)CN(CC(C)C)C(=S)[S-].CC(C)CN(CC(C)C)C(=S)[S-].[Zn]`, the growth inhibition was 54.5% in experiment [1]; 12.7% in experiment [2]; 55% in experiment [3]; 21.4% in experiment [4]; 4.65% in experiment [5]; 32.4% in experiment [6].
Regarding `Cc1ccc(CC(=O)N(C)C)c([N+](=O)[O-])c1`, the growth inhibition in experiment [1] is -9.5%; in experiment [2] it was -7.15%; in experiment [3], -1%; in experiment [4] it was 0.95%; in experiment [5] it was -8.45%; in experiment [6] it was -25.1%.
Regarding `Cc1ccc(C(=O)/C=C/c2ccc3c(c2)OCO3)c(C)c1`, the growth inhibition is 39.9% in experiment [1]; 21.8% in experiment [2]; 52.6% in experiment [3]; -6.7% in experiment [4]; 47.5% in experiment [5]; 33.3% in experiment [6].
On to `CC[N+](C)(C)c1ccc(/C=C(/C#N)C(=O)OC)cc1`, for which the growth inhibition in experiment [1] is 7.55%; in experiment [2] it was 9.8%; in experiment [3] it was 12.8%; in experiment [4], 11.2%; in experiment [5], -1.2%; in experiment [6] it was -1.55%.
As to `CCCCC(NC(=O)C(Cc1ccccc1)NC(=O)OCc1ccccc1)C(=O)O` (stereo not drawn) (Cbz-Phe-[Nle]-OH; configuration not given here), the growth inhibition in experiment [1] was 5.9%; in experiment [2], -1.2%; in experiment [3], -4.3%; in experiment [4], -31.8%; in experiment [5], -3.2%; in experiment [6], 9.05%.
As for `COC(=O)C1(Cc2ccccc2)Cc2ccccc2C1`, the growth inhibition was 24.7% in experiment [1]; 36.1% in experiment [2]; 36.4% in experiment [3]; 20.2% in experiment [4]; 55.4% in experiment [5]; 12.2% in experiment [6].
`CN1CCN=C(C(=O)O)C=C1c1ccccc1O`: the growth inhibition in experiment [1] was 28.9%; in experiment [2] it was 26.7%; in experiment [3], 26.7%; in experiment [4], -28.2%; in experiment [5] it was -2.4%; in experiment [6] it was 11.9%.
